Results on 14 molecules are retold here after PubChem BioAssay (NCI).

The test in a line: NCI Yeast Anticancer Drug Screen. Data for the bub3 strain (AID 167). Conditions: S. cerevisiae bub3 mutant strain, hits give high values. As for the experimental part: Growth inhibition of yeast strains with defined genetic alterations is measured as a screen for potential anti-cancer activity. Selected strains with alterations in DNA damage repair or cell cycle control were exposed to compounds and growth inhibition was measured relative to vehicle treated controls. The strain used in this assay is bub3

The mark [1] stands for this setting: at 5.0 µM (retest, dose inferred, filed as 0.5).
[2] abbreviates: at 50.0 µM (retest, dose inferred, filed as 5.0).

Compounds without any hit were thinned out: in the full panel of roughly 79,000, 15% have a hit. Unmarked numbers belong to inactive results. Active and inactive are the calls of the source. Cut-off read from the data, not from the text of the source: active = growth inhibition above about 70%; inactive = the rest.

`CC(C)(C)C(=O)CC(=O)C(F)(F)C(F)(F)C(F)(F)F.[Ag]`: the growth inhibition runs as follows: under setting [1], 98% (active); under setting [2], 98% (active); (at 50.0 µM) 87.8% (active).

Regarding `O=c1nc(NC(c2ccccc2)(c2ccccc2)c2ccccc2)ccn1CCNCCn1ccc(NC(c2ccccc2)(c2ccccc2)c2ccccc2)nc1=O`, the growth inhibition runs as follows: under setting [1], 74% (active); under setting [2], 98% (active); (at 50.0 µM) 91% (active).

With `O=[N+]([O-])c1ccc(S(=O)(=O)N/N=C/C=C/c2ccccc2)cc1`, the growth inhibition under setting [1] is 6%, the growth inhibition under setting [2] was 36% and the growth inhibition (at 50.0 µM) was 48.6%.

Turning to `[N-]=[N+]=NC1=C(C(=O)c2ccccc2)C(=O)c2cccc3cccc1c23`, the growth inhibition under setting [1] is 8%, the growth inhibition under setting [2] is 40% and the growth inhibition (at 50.0 µM) is 25.4%.

`CCCNCCCC(C)Nc1cc(OC)cc2c(C)ccnc12` (configuration not stated): the growth inhibition is -6% under setting [1], 80% (active) under setting [2] and 53.7% (at 50.0 µM).

Consider `Fc1ccc2[nH]ccc2c1`, for which the growth inhibition under setting [1] was 2%, the growth inhibition under setting [2] was 62% and the growth inhibition (at 50.0 µM) is 62.3%.

With `COc1ccc2cc(CNCCCCCCCCNCc3ccc4cc(OC)ccc4c3)ccc2c1`, the growth inhibition under setting [1] is 9%, the growth inhibition under setting [2] was 100% (active) and the growth inhibition (at 50.0 µM) is 93.7% (active).

Turning to `O[Si](O)(c1ccccc1)c1ccccc1`, the growth inhibition is -2% under setting [1], 94% (active) under setting [2] and 95.6% (active) (at 50.0 µM).

For `S=C(Nc1ccccc1)[S][Sb]([S]C(=S)Nc1ccccc1)[c]1ccccc1`, the growth inhibition is, setting by setting: under setting [1], -11%; under setting [2], 25%; (at 50.0 µM) 3.15%.

With `c1ccc([Si](C[CH2][Sn]([c]2ccccc2)([c]2ccccc2)[c]2ccccc2)(c2ccccc2)c2ccc([Si](C[CH2][Sn]([c]3ccccc3)([c]3ccccc3)[c]3ccccc3)(c3ccccc3)c3ccccc3)cc2)cc1`, the growth inhibition by setting is: under setting [1], 99% (active); under setting [2], 98% (active); (at 50.0 µM) 97.6% (active).

On to `COC(=O)C1(c2ccc(N(C)C)cc2OC)CCCN(C(=O)Oc2ccccc2[N+](=O)[O-])CCc2c1[nH]c1ccccc21` (configuration not stated), for which the growth inhibition was 53% under setting [1], 85% (active) under setting [2] and 42% (at 50.0 µM).

Consider `CCC(=O)C(C(=O)CC)c1c(OC(=O)c2ccccc2)ccc(O)c1C(=O)OC`, for which the growth inhibition reads like this: under setting [1], -2%; under setting [2], -2%; (at 50.0 µM) 42.8%.

For `O=C([O-])c1ccccc1[I+]c1ccc(C2CCCCC2)cc1`, the growth inhibition reads like this: under setting [1], 0%; under setting [2], 45%; (at 50.0 µM) 71.8% (active).

In the case of `Cc1c(F)c(C)c(C(=O)O)c(C)c1F`, the growth inhibition is, setting by setting: under setting [1], 11%; under setting [2], 99% (active); (at 50.0 µM) 99.2% (active).
